Results taken from PubChem BioAssay (NCATS).
“And” between values parts separate entries of the source, which are not always exact repeats. Equal entries are not always repeated. Results filed as inconclusive are left out. The source made the active and inactive calls. Unless noted, calls follow the shape of the dose curve; as a rule, active = well fitted curve in the direction sought with a large enough effect; inconclusive = small, poorly fitted or top-dose-only effect, or another doubt; inactive = no such curve, though single readings can be large; an effect the other way counts as inactive or inconclusive.

Legend:
[1] = Cell Viability - MRC5 (AID 434; calls by dose curve;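 also: potency is read from the fitted curve at half-maximal effect; cells exposed to compound for 40 hours at 37 °C; potency reflects cytotoxicity seen as loss of intracellular ATP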); conditions: MRC5 lung fibroblast viability, qHTS
Method in brief: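 Decrease in intracellular ATP, quantified by luciferase light output, reflects compound toxicity toward MRC5 cells exposed for 40 hr in complete culture medium. Concentration-response curves, scaled between DMSO and 100 uM tamoxifen, gave AC50 values.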

[2] = Cell Viability - SK-N-SH (AID 435; calls by dose curve;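 also: potency is read from the fitted curve at half-maximal effect; compound exposure lasted 40 h at 37 °C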); conditions: SK-N-SH neuroblastoma cell viability qHTS
Method in brief: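 Human neuroblastoma line, 40 h exposure at 37 °C, ATP quantified via luciferase luminescence; DMSO and 100 uM tamoxifen define 0 and 100% inhibition for AC50 fitting.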

[3] = Cell Viability - NIH 3T3 (AID 541); conditions: NIH 3T3 cell viability, qHTS; activity change, negative = cytotoxicity: at 92.2 µM (top of the series);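 also: plate controls were DMSO alone for no effect and tamoxifen positive control for full effect; nearly all actives have a fitted effect of over 25% in size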
Method in brief: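 In this cytotoxicity screen, acute toxicity is scored as an ATP drop measured by CellTiter-Glo in NIH 3T3 fibroblasts following a 40 hr, 37 °C incubation with compound.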

[4] = Cell Viability - Mesenchymal (AID 546); conditions: mesenchymal cells viability, qHTS; activity change, negative = cytotoxicity: at 91.7 µM (top of the series);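 also: cells exposed to compound for 40 hours before reading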
Method in brief: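 In this qHTS cytotoxicity format, glomerulus-derived human mesenchymal kidney cells received compound for 40 hr, then luciferase-based ATP quantitation. Concentration-response data were fitted with the Hill equation.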

[5] = Cellular Toxicity (caspase-3) HepG2 (AID 654); conditions: HepG2 caspase-3 activation, luminescence, 0% = DMSO only, 100% = tamoxifen; series mostly up to 92.2 µM;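 also: cells exposed to compound for 16 hours before reading; 0% = DMSO alone and 100% = caspase signal from 100 µM tamoxifen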
Method in brief: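 Concentration-response AC50 values reflect caspase-3/7 induction in HepG2 cells after 16 hours of compound exposure, quantified by luminescence from liberated aminoluciferin and referenced to 100 uM tamoxifen as full stimulation.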

[6] = Cellular Toxicity (caspase-3) HUV-EC-C (AID 656); conditions: HUV-EC-C cells, caspase-3 activation (apoptosis), vehicle = 0, 100 µM tamoxifen = 100%; series mostly up to 92.2 µM
Method in brief: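 Concentration-dependent caspase 3/7 induction was assessed in HUV-EC-C cells exposed for 16 hours. Data scaled between DMSO and tamoxifen (100 uM) controls.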

[7] = Cellular Toxicity (caspase-3) BJ (AID 658); conditions: BJ fibroblasts, luminescence, normalized: DMSO 0%, staurosporine 100%; series mostly up to 91.7 µM
Method in brief: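 Plated BJ cells (1000/well) rested 5 hr, received compound for 16 hr at 37 °C, then Caspase-Glo 3/7 reagent for 1 hr at room temperature before luminescence reading.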

[8] = Cellular Toxicity (caspase-3) MRC-5 (AID 659); conditions: MRC-5 cells, luminescence, normalized: DMSO 0%, 10 µM staurosporine 100%; series mostly up to 91.7 µM
Method in brief: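 Apoptosis readout in MRC-5 cells: luciferase light generated after caspase 3/7 cleaves a peptide-aminoluciferin substrate, measured post 16 hr compound incubation at 37 °C.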

[9] = Cellular Toxicity (caspase-3) Mesangial (AID 660); conditions: mesangial cells, normalized: DMSO 0%, 100 µM tamoxifen 100%; series mostly up to 91.7 µM;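 also: combined caspase 3 and 7 activity read by Caspase-Glo luminescence; cells exposed to compound for 16 h before the caspase read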
Method in brief: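 AC50 values come from Hill-equation fits of caspase 3/7 activation, measured as Caspase-Glo luminescence in human glomerular mesangial cells exposed to compound for 16 h at 37 °C; 100% set by 100 uM tamoxifen.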

[10] = Cellular Toxicity (caspase-3) Hek293 (AID 664); conditions: HEK293 caspase-3 activation, DMSO = 0%, 100 µM tamoxifen = 100%; series mostly up to 92.2 µM;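 also: cells exposed to compound for 16 h at 37 °C before readout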
Method in brief: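 Apoptosis readout: Caspase-Glo 3/7 signal in human HEK293 cells following 16-hour compound incubation. Responses scaled between DMSO baseline and 100 uM tamoxifen.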

[11] = Cellular Toxicity (caspase-3) Renal Proximal Tubule (AID 667); conditions: renal proximal tubule cells, primary cells freshly taken from rat, solvent-only wells 0%, staurosporine 100%; series mostly up to 91.7 µM;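 also: cells exposed to compound for 16 hours at 37 °C before detection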
Method in brief: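 Caspase-Glo 3/7 read-out, rat primary kidney proximal tubule cells. Compound exposure 16 h, 37 °C; detection after 1 h at RT. Activity scaled to DMSO and 10 uM staurosporine.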

[12] = MultiTox-Fluor Cytotoxicity Assay - LYMP1-003 - Live Cells (AID 962); conditions: LYMP1-003 lymphoblastoid cells, MultiTox-Fluor live-cell protease fluorescence; series mostly up to 92.2 µM;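 also: 0% = DMSO only and full loss = 92 µM tetraoctylammonium bromide; cytotoxic hits lower the live-cell protease signal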
Method in brief: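 Human lymphoblastoid line LYMP1-003 in complete culture medium, treated 16 hr with titrated compounds. Viable cells quantified via cell-permeant GF-AFC substrate fluorescence; AC50 derived by Hill fitting.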

[13] = Cell Viability - LYMP1-003 - Assay at 40 hr (AID 964); conditions: LYMP1-003 lymphoblastoid viability; series mostly up to 92.2 µM; also: % is scaled to controls: 0 for no effect and ±100 for the full control effect; nearly all actives have a fitted effect of over 60% in size
Method in brief: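 Acute toxicity is scored as a concentration-dependent loss of intracellular ATP in LYMP1-003 cells (2500/well, complete medium) after 40 hr at 37 C, measured by CellTiter-Glo luminescence; AC50 values derive from standard Hill modelling.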

[14] = Cell Viability - LYMP2-011 (AID 969); conditions: LYMP2-011 lymphoblastoid cells viability; series mostly up to 92.2 µM;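 also: cells exposed to compound for 24 hours; 0% = DMSO only and full inhibition = 92 µM tetraoctylammonium bromide; nearly all actives have a fitted effect of over 60% in size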
Method in brief: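 Cells seeded at 2500 per well rest 5 hr before compound addition, then incubate 24 hr at 37 C. CellTiter-Glo reagent is added for 30 min at room temperature before luminescence detection.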

[15] = Cell Viability - LYMP2-017 (AID 972); conditions: LYMP2-017 lymphoblastoid cell viability; series mostly up to 92.2 µM;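 also: cells exposed to compound for 24 hours at 37 °C; % is scaled to controls: 0 for no effect and ±100 for the full control effect; nearly all actives have a fitted effect of over 55% in size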
Method in brief: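 In this qHTS format, lymphoblastoid cells in complete medium receive test compound for a day at 37 C before ATP content is quantified by luciferase luminescence. Reported AC50 figures come from standard Hill-equation curve fitting.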

[16] = Cell Viability - LYMP2-007 (AID 979); conditions: LYMP2-007 lymphoblastoid cell viability; series mostly up to 92.2 µM;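 also: cells exposed to compound for 24 h before reading; 0% = DMSO only and the negative end = 92 µM tetraoctylammonium bromide; nearly all actives have a fitted effect of over 60% in size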
Method in brief: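 Measured via luciferase-based ATP quantitation: lymphoblastoid cells, 24 hr compound exposure at 37 C, AC50 from Hill fits.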

[17] = Cell Viability - LYMP2-010 (AID 981); conditions: LYMP2-010 lymphoblastoid cell viability, qHTS; series mostly up to 92.2 µM;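 also: cells exposed to compound for 24 hours at 37 °C; % is scaled to controls: 0 for no effect and ±100 for the full control effect; nearly all actives have a fitted effect of over 55% in size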
Method in brief: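 This 24 hr viability screen uses LYMP2-010 lymphoblastoid cells, quantifies ATP via luciferase luminescence, and derives AC50 from Hill fits of qHTS concentration-response data.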

[18] = Cell Viability - LYMP2-012 (AID 982); conditions: LYMP2-012 lymphoblastoid cell viability qHTS; series mostly up to 92.2 µM;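 also: cellular ATP by luciferase luminescence where a drop means cytotoxicity; cells exposed to compound for one day before reading; 0% = DMSO only and full loss = 92 µM tetraoctylammonium bromide; nearly all actives have a fitted effect of over 55% in size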
[19] = Cell Viability - LYMP2-018 (AID 985); conditions: LYMP2-018 lymphoblastoid cells, viability (qHTS); series mostly up to 92.2 µM;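 also: plate controls were DMSO only for no effect and tetraoctylammonium bromide at 92 µM for full effect; nearly all actives have a fitted effect of over 50% in size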
Method in brief: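 In this qHTS viability assay, cells are treated for 24 hr and cellular ATP is quantified by luciferase-based luminescence, with tetraoctylammonium bromide as positive control.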

[20] = qHTS Assay for Identification of Small Molecule Inducers of Hypoxia Response (AID 2120; active = well fitted curve in the direction sought with a large enough effect in the signal ratio, with a control signal flat, not every such curve was filed as active; the % refers to the signal ratio; also: 0% is about no effect); conditions: hypoxia response reporter cells, beta-lactamase ratio readout; series mostly up to 104 µM
Method in brief: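 HRE-bla ME-180, 2500 cells/well, 0.5% dialyzed FBS medium; cpd titration, 17 h 37 degrees C; CCF4 2.5 h RT; Ex 405, Em 460/530 ratio -> %Activity, AC50.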

ClCCCl
inactive: Potency [1] > 92 µM | Potency [2] > 92 µM | Potency [3] | activity change, negative = cytotoxicity [4] 8.24% | outcome [5] | outcome [6] | outcome [7] | outcome [8] | outcome [9] | outcome [10] | outcome [11] | Potency [12] | Potency [13] | Potency [14] | Potency [15] | Potency [16] | Potency [17] | Potency [18] | Potency [19] | outcome [20]

CCC(O)OC(O)CC (stereo not given)
inactive: Potency [1] > 92 µM | Potency [2] > 92 µM | Potency [3] | activity change, negative = cytotoxicity [4] 7.91% and -0.346% | outcome [5] | outcome [6] | outcome [7] | outcome [8] | outcome [9] | outcome [10] | outcome [11] | Potency [12] | Potency [13] | Potency [14] | Potency [15] | Potency [16] | Potency [17] | Potency [18] | Potency [19] | outcome [20]

COc1ccc2nc(N)sc2c1
inactive: Potency [1] > 92 µM | Potency [2] > 92 µM | Potency [3] | activity change, negative = cytotoxicity [4] -1.25% | outcome [5] | outcome [6] | outcome [7] | outcome [8] | outcome [9] | outcome [10] | outcome [11] | Potency [12] | Potency [13] | Potency [14] | Potency [15] | Potency [16] | Potency [17] | Potency [18] | Potency [19] | outcome [20]

Clc1cc(Cl)c(Cl)cc1Cl
inactive: Potency [1] > 92 µM | Potency [2] > 92 µM | Potency [3] | activity change, negative = cytotoxicity [4] 9.51% | outcome [5] | outcome [6] | outcome [7] | outcome [8] | outcome [9] | outcome [10] | outcome [11] | Potency [12] | Potency [13] | Potency [14] | Potency [15] | Potency [16] | Potency [17] | Potency [18] | Potency [19] | outcome [20]

CC1=CC(C)(C)Nc2ccccc21
inactive: Potency [1] > 92 µM | Potency [2] > 92 µM | Potency [3] | activity change, negative = cytotoxicity [4] 16.2% and 9.84% | outcome [5] | outcome [6] | outcome [7] | outcome [8] | outcome [9] | outcome [10] | outcome [11] | Potency [12] | Potency [13] | Potency [14] | Potency [15] | Potency [16] | Potency [17] | Potency [18] | Potency [19] | outcome [20]

CCCCCCCCO
inactive: Potency [1] > 92 µM | Potency [2] > 92 µM | Potency [3] | activity change, negative = cytotoxicity [4] -3.19% | outcome [5] | outcome [6] | outcome [7] | outcome [8] | outcome [9] | outcome [10] | outcome [11] | Potency [12] | Potency [13] | Potency [14] | Potency [15] | Potency [16] | Potency [17] | Potency [18] | Potency [19] | outcome [20]
